Assay results reported in PubChem BioAssay AID624308 (National Center for Advancing Translational Sciences (NCATS), 2012).
Results filed as inconclusive are left out. Activity calls are given as the source filed them. The call rests on the fitted dose curve; in most records, active means well fitted inhibition curve with a large enough effect; inconclusive means small, poorly fitted or top-dose-only effect; inactive means flat fitted curve, though single readings scatter.

Molecular target: Peptidyl-prolyl cis-trans isomerase NIMA-interacting 1 (Homo sapiens) (UniProt Q13526)
Sequence (Q13526 whole entry, looked up): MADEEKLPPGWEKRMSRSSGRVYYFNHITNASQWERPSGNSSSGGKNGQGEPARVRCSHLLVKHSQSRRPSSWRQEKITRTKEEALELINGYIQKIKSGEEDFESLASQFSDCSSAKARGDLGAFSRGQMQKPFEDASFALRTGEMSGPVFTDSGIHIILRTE
Assay: qHTS Assay to Find Inhibitors of Pin1: Hit Validation
Details: Pin1 FP peptide displacement, HiFluor488 probe
Excerpt: The unique chemical properties of Pro allow for the adoption of two completely distinct amide bond conformations (cis and trans). Peptidyl-prolyl cis/trans isomerases (PPIases) are evolutionary conserved enzymes that catalyze cis/trans isomerization of peptidyl-prolyl peptide bonds. Distinct from all other PPIases such as cyclophilins and FK506-binding proteins (FKBPs), Pin1 binds a subset of phos.Ser/Thr-Pro-containing proteins using its protein-targeting WW domain and isomerizes only specific phos.Ser/Thr-Pro bonds, which cannot be effectively catalyzed by other known PPIases. […] The goal of this screen is to find small-molecule inhibitors of Pin1 using a fluorescence polarization competition assay. […]
Pin1 (0.6 uM) was dispensed into black, solid 1536-well plates at 2 uL/well in 10 mM HEPES (pH 7.5), 10 mM NaCl, 0.01% Tween20, 1 mM DTT, and 1% glycerol. […] The plates were measured on a ViewLux plate reader for fluorescence polarization signal using a 480/20 nM nm excitation filter and 540/25 nM nm S and P emission filters with a 20 second exposure. The %Activity was determined from the corrected fluorescence polarization values. […] Concentration-response curves were fitted to the signals arising from the resulting fluorescence polarization. […] Keywords: Peptidyl prolyl isomerase, Pin1, fluorescence polarization, MLSMR, MLPCN, NIH Roadmap, qHTS, NCGC

SMILES: Cc1cc2c(C(C)C)c(O)c(O)c(C=O)c2c(O)c1-c1c(C)cc2c(C(C)C)c(O)c(O)c(C=O)c2c1O
- Potency: 1690 nM (active)
